From the supplement of paper PMC12819154, “High-throughput peptide-centric local stability assay extends protein–ligand identification to membrane proteins, tissues and bacteria” (Nature Structural & Molecular Biology, 2025)

target: T1, UniProt P76038; assay: log2 fold change of tryptic peptide abundance, ligand vs vehicle (limited proteolysis) (log2 ratio); higher = more trypsin-susceptible (destabilized); conditions: peptide sequence: GLQELVVATGGSLHRK; peptide start residue: 116; ligand concentration: 5 mM; sample: E. coli desalted lysate; replicate design: treated before aliquoting
T1 sequence (whole entry): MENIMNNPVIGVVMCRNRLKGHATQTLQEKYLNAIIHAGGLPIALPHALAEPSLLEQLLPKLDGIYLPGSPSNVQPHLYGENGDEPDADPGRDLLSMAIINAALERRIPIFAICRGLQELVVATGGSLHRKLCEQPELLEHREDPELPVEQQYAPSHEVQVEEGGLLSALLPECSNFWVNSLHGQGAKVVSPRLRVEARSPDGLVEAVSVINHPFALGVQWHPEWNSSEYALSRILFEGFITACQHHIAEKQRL
Experimental: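 HT-PELSA: desalted E. coli K-12 BW25113 lysate (with 12 mM MgCl2) incubated with 5 mM ATP (pH 7) or water for 30 min at 25 C, then a 4 min trypsin pulse at 22 C. Peptides were quantified by DIA-MS (4 replicates). Value is the peptide log2 fold change (treated/control); negative = stabilized. Scale: negative = ligand-stabilized region.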
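Note: lysate desalted by size exclusion to strip endogenous ATP, peptide intensities built from DIA-NN precursor signals, and peptides missing any value discarded before comparison.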

Row | SMILES | log2 fold change
1 | Nc1ncnc2c1ncn2[C@@H]1O[C@H](COP(=O)(O)OP(=O)(O)OP(=O)(O)O)[C@@H](O)[C@H]1O [adenosine 5'-triphosphate] | 1.55
